Compound activity from PubChem.
Pol eta inh-1 = inhibitors of human DNA polymerase eta. Q9Y253. recombinant Pol eta, fluorescent DNA replication assay. Potency, µM (top dose mostly 114 µM), most hits filed as inhibitors. 390,000 tested, 1.2% active
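Fluorescent replication assay: 50 nM final substrate added after a 15 min room-temperature compound preincubation with 10 nM enzyme. Signal taken at 0 min and again at 10 min.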
Pol beta inh = blocks human DNA polymerase beta activity. Pol beta primer extension/strand displacement, fluorescence kinetic. 340,000 tested, 1.3% active. P06746. Potency, µM (top dose mostly 114 µM), hits mostly inhibitors
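10 nM enzyme + cpd, 15 min RT; start with substrate 50 nM final; read 0 min and after 10 min RT. Corrected, normalized data; 4-parameter Hill curve fit.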
POLI inh = inhibitors of human DNA polymerase iota; Q9UNA4; Pol iota fluorescent replication assay, 10 min; Potency, µM (doses to about 115 µM), actives largely listed as inhibitors; 390,000 tested, 1% active; AID 588590
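Fluorescent replication assay read twice, at 0 min and 10 min after adding 50 nM (final) substrate. Enzyme (10 nM) and compounds were first incubated 15 min at room temperature; enzyme-free buffer wells were negative controls.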
WRN inhibitor = blocks human WRN helicase; WRN helicase unwinding, fluorescent forked duplex, kinetic; Q14191; 360,000 tested, 0.46% active; Potency, µM (highest dose often 114 µM), most hits filed as inhibitors; also: nearly all actives have a fitted effect of over 55% in size
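WRN at 20 nM final preincubated with compound 15 min at room temperature; reaction started with 100 nM fluorophore/quencher forked duplex oligonucleotide and 2 mM ATP final. Unwinding followed kinetically by red fluorescence (ex 525, em 598 nm).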
PI5P4Ka inh = blocks human PI5P4K alpha kinase activity; PI5P4Kalpha enzyme, ADP-Glo luminescence, 60 min; stronger effect = lower value; max response, %; 330,000 tested, 1.2% active; active = max response of -50% or lower; inconclusive = between -30% and -50%; inactive = -30% or higher; also: value at the top dose of about 77 µM
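qHTS, 1536-well: enzyme/substrate mix, compound by pin tool, 5 microM ATP final; RT 60 min; ADP-Glo reagents 1 (45 min) then 2 (30 min); luminescence.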
Pol kappa inh-1 = blocks human DNA polymerase kappa activity; AID 588579; Potency, µM (top dose mostly 107 µM), actives largely listed as inhibitors; purified Pol kappa, fluorescent DNA synthesis assay, 10 min; 400,000 tested, 0.53% active; Q9UBT6
Target sequence (Q9UBT6 whole entry, looked up): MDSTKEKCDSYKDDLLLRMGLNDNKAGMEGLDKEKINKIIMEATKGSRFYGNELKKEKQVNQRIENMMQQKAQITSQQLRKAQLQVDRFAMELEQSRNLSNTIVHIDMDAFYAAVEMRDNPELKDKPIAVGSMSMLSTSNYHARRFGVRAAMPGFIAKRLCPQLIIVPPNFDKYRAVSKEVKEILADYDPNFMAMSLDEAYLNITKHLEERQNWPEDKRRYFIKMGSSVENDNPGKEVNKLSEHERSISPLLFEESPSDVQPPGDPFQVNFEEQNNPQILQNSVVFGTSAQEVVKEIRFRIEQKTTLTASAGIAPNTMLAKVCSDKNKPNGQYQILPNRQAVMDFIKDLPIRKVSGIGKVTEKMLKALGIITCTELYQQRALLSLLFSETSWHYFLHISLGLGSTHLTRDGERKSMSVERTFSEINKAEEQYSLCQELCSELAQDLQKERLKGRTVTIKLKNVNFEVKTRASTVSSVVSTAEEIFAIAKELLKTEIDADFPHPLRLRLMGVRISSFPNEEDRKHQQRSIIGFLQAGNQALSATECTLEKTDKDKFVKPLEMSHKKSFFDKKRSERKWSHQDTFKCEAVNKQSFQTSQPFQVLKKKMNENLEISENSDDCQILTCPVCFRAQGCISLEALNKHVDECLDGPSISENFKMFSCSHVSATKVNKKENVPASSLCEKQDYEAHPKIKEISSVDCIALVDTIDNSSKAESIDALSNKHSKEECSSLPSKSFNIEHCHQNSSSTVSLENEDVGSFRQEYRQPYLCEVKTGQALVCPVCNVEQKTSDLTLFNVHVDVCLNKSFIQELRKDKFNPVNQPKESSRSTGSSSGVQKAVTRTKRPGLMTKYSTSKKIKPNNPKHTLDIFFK
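Kinetic fluorescence readout at 0 and 10 min followed reaction start with substrate at 50 nM final. Beforehand, enzyme (10 nM Pol kappa) stood 15 min with compound at room temperature; buffer-only wells were negative controls.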
Pol kappa inh-2 = confirmation of human DNA polymerase kappa inhibitors. shares compounds with Pol eta inh-1. purified Pol-kappa, fluorescent strand-displacement substrate. Potency, µM, hits mostly inhibitors. 920 tested, 76% active
Pol eta inh-2 = Pol eta (human) inhibition, cherry-pick confirmation. shares compounds with Pol eta inh-1. Pol eta primer extension, TAMRA/BHQ fluorescence, 10 min. Potency, µM, most hits filed as inhibitors. 2,600 tested, 64% active. AID 720502
Each line names hits and unclear results; the compound was inactive in the other large screens (follow-up assays come after a bar, where shown). A selection: hits, their analogues and other compounds. The true share with any hit is near 2.8%. Unless noted, calls follow the shape of the dose curve; as a rule, active = well fitted curve in the direction sought with a large enough effect; inconclusive = small, poorly fitted or top-dose-only effect, or another doubt; inactive = no such curve, though single readings can be large; an effect the other way counts as inactive or inconclusive.

Cc1cccc(NC(=O)/C(=C\c2ccc([N+](=O)[O-])o2)NC(=O)c2ccc(Cl)cc2)c1	Pol eta inh-1 10µM, Pol beta inh 10µM, POLI inh inconclusive, PI5P4Ka inh inconclusive, Pol kappa inh-1 inconclusive | Pol eta inh-2 inconclusive
COC(=O)c1c(NC(=O)CCCC(=O)O)sc2c1CCC2	Pol eta inh-1 inconclusive, WRN inhibitor inconclusive (no result: PI5P4Ka inh) | Pol eta inh-2 30
Cc1ccc(C(=O)N/C(=C/c2ccco2)C(=O)Nc2cccc(C(=O)O)c2)cc1	Pol eta inh-1 22.4µM, POLI inh inconclusive, PI5P4Ka inh -52.5, Pol kappa inh-1 inconclusive | Pol eta inh-2 inconclusive
CN1CCN(CCCNc2nc3ccccc3c3nc(-c4ccccc4)nn23)CC1	none (no result: Pol beta inh)
Cc1c(C(=O)O)cccc1-c1ccc(/C=N/n2cnnc2)o1	Pol eta inh-1 20µM, Pol beta inh 25.1µM, POLI inh 35.5µM, Pol kappa inh-1 89.1µM | Pol kappa inh-2 15 | Pol eta inh-2 47.8
Cc1cnc2ccccc2c1/C=C/c1ccc(N)cc1	none (no result: Pol eta inh-1, Pol beta inh, WRN inhibitor, PI5P4Ka inh)
COc1ccc(/C=N/NC(=O)c2cccc(C(=O)N/N=C/c3ccc(OC)c(OC)c3)n2)cc1OC	none
Cc1ccc(S(=O)(=O)N(C)C)cc1NC(=O)C(C)OC(=O)c1cc[n+]([O-])cc1 (stereo unspecified)	none (no result: Pol beta inh)
O=C(COc1ccccc1)Nc1ccc(S(=O)(=O)NCc2ccco2)cc1	Pol eta inh-1 17.8µM, Pol beta inh 44.7µM, POLI inh inconclusive, PI5P4Ka inh inconclusive, Pol kappa inh-1 inconclusive | Pol eta inh-2 inconclusive
O=S(=O)(c1ccccc1)N1N=C(c2ccccc2)CC1c1ccccc1 (stereo unspecified)	none
NC(=S)N/N=C/c1coc2ccc(Cl)cc2c1=O	none
O=C(COC(=O)C1CCCC1)Nc1ncc(Cl)cc1Cl	Pol eta inh-1 16µM, POLI inh inconclusive, PI5P4Ka inh inconclusive, Pol kappa inh-1 inconclusive (no result: Pol beta inh) | Pol eta inh-2 inconclusive
N#Cc1cccc(NC(=O)N2CC[C@@]3(CCCN(C(=O)c4cc(C(F)(F)F)cc(C(F)(F)F)c4)C3)C2)c1	none (no result: Pol eta inh-1, Pol beta inh, POLI inh, WRN inhibitor, PI5P4Ka inh)
Cc1ccc(Nc2nc3c([nH]2)c(=O)n(C)c(=O)n3C)cc1	none (no result: PI5P4Ka inh)
COc1ccc(C(C(=O)NC(C)(C)C)N(C(=O)CNC(=O)c2cccs2)c2cccnc2)cc1OC (stereo unspecified)	none
CCC(C(=O)NC(C)(C)C)n1c(C(c2ccccc2)c2ccccc2)nc2ccccc21 (stereo unspecified)	none (no result: Pol eta inh-1, Pol beta inh, POLI inh, Pol kappa inh-1)
N#Cc1c(NC(=O)COC(=O)c2ccc(O)cc2O)sc2c1CCC2	Pol eta inh-1 20µM, POLI inh inconclusive, PI5P4Ka inh inconclusive, Pol kappa inh-1 79µM (no result: Pol beta inh) | Pol eta inh-2 inconclusive
Cc1cc(=O)[nH]c2nnc(SCc3ccc(Cl)c(Cl)c3)n12	Pol beta inh inconclusive (no result: WRN inhibitor, PI5P4Ka inh)
CC1=C(c2ccc(C)c(C)c2)S(=O)(=O)N=C1N1CCC(C(=O)NC(C)Cc2ccco2)CC1 (stereo unspecified)	POLI inh inconclusive (no result: WRN inhibitor, PI5P4Ka inh)
CCC(=O)c1ccc(OCC(=O)Nc2nc(-c3cccnc3)cs2)cc1	Pol eta inh-1 13µM, POLI inh 13µM, WRN inhibitor inconclusive (no result: Pol beta inh) | Pol eta inh-2 67
O=C(COC(=O)c1ccc([N+](=O)[O-])o1)Nc1ncc(Cl)cc1Cl	Pol eta inh-1 22µM, POLI inh inconclusive, WRN inhibitor inconclusive (no result: Pol beta inh) | Pol eta inh-2 inconclusive
O=C(OCC(=O)c1c[nH]c2ccccc12)c1cc(Br)ccc1O	Pol beta inh inconclusive
COCCNC(=O)C1CCC(CNS(=O)(=O)c2ccc3c(c2)CC(C)N3C(C)=O)CC1 (stereo unspecified)	none (no result: WRN inhibitor, PI5P4Ka inh)
Cc1ccc(-c2cc(C(=O)Nc3cccnc3)c3ccccc3n2)o1	Pol eta inh-1 44.7µM, Pol beta inh inconclusive, POLI inh inconclusive, WRN inhibitor inconclusive (no result: PI5P4Ka inh) | Pol eta inh-2 inconclusive
CSc1ccc(/C=C2\CCn3c2nc2cc(C(=O)O)ccc2c3=O)cc1	Pol eta inh-1 50.1µM, PI5P4Ka inh inconclusive | Pol eta inh-2 inconclusive
